# According to PubChem BioAssay:
# Potency and affinity values are given separately. A number with no mark means an inactive call. Calls of active or inactive are those of the source.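 How the source made its calls: active means a fitted half-maximal concentration no higher than twice the top valid tested dose, with signal falling as cells die; inconclusive means flat curve between -70% and -30%, or poor fit; inactive means the rest, including signal rising instead of falling.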
# Experiment: HeLa cell cytotoxicity, dose response, cytotoxicity control, ATP luminescence, cherry-pick samples (AID 687004);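 further: 0% = neutral control median and -100% = staurosporine 10 µM control median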
# Details: HeLa viability, ATP luminescence (CellTiter-Glo), 48 h; series mostly up to 26 µM; activity change, negative = cytotoxicity: at the top concentration
Compound,"activity change, negative = cytotoxicity [%]",outcome
Cc1cc(OCC(=O)NC(C)c2ccccc2)ccc1[N+](=O)[O-] (centres undefined),13,
COc1ccc(NC(=O)CSc2ncnc3c2cnn3Cc2ccccc2)cc1,1.14,
CCCC[C@@H]1CNC(=S)N1CCc1cccc(F)c1,5.15,
CC(C)COc1ccc(CNC(=S)NCc2ccccc2)cc1,0.134,
CCc1ccc(NC(=O)[C@H](C)NC(=O)C2CCN(C(=O)[C@@H](N)CC(C)C)CC2)cc1,3.79,
CCC(=O)Nc1ccc2c(c1)C(=O)N(C)C[C@H](OC)[C@@H](C)CN[C@H](C)CO2,7.31,
CCCC(=O)N1CCC1(C)C(=O)Nc1cc(C)ccc1C (centres undefined),,inactive
COC(=O)C1=C(C)N(Cc2ccccc2)C(=O)N[C@H]1c1cccc(F)c1,,inactive
O=C1CCC(C(=O)Nc2ccc([N+](=O)[O-])cc2)N1 (centres undefined),3.71,
